# Sampled rows, rich in hits. Any-hit rate of the full collection: about 21%.
# DT40 TDP1 CPT: qHTS for Inhibitors of human tyrosyl-DNA phosphodiesterase 1 (TDP1): qHTS in cells in presence of CPT | chicken DT40 Tdp1-/-;hTDP1 cells + 20 nM CPT, ATP luminescence, 48 h | Potency, µM (highest dose often 46.2 µM), for the others: at the top dose activity change, negative = growth inhibition, most hits filed as inhibitors | 420,000 tested, 12% active; also: potency is read from the fitted curve at half-maximal effect; nearly all actives have a fitted effect of over 55% in size
#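 Chicken DT40 Tdp1-/- cells stably complemented with human TDP1 were seeded at 400 cells/well in medium containing 20 nM camptothecin, exposed to pin-transferred compounds, and grown at 37 °C for at least 48 hr. Viability was read as ATP luminescence.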
# RORg inh: qHTS for inhibitors of ROR gamma transcriptional activity | Nuclear receptor ROR-gamma (Mus musculus), P51450 | Drosophila S2 Gal4-RORgamma UAS-luciferase reporter, 20 h | Potency, µM (highest dose often 53.6 µM), inactives show at the highest dose activity change, negative = inhibition, most hits filed as inhibitors | 310,000 tested, 5.4% active; also: potency is read from the fitted curve at half-maximal effect; nearly all actives have a fitted effect of over 60% in size
# Target sequence (P51450 whole entry, looked up, the tested form may be a part): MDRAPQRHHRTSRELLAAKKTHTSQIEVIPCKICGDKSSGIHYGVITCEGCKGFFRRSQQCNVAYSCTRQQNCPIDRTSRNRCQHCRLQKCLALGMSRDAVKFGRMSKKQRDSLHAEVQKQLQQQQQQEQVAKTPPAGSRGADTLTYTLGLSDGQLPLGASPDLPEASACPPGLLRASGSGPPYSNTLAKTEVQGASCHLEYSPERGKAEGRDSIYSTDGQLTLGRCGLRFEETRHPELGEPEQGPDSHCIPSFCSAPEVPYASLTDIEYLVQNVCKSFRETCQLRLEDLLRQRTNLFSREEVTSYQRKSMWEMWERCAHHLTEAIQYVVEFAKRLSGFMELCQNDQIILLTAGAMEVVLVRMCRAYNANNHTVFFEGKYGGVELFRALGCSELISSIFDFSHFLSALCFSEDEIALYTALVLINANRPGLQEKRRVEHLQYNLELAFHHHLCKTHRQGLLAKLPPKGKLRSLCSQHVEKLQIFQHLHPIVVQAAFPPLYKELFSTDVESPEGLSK
#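 Drosophila S2 cells stably expressing Gal4-DBD/mouse RORγ fusion under metallothionein promoter plus UAS-luciferase; compound 1 h, then 700 uM CuSO4 induction for 20 h at ambient temperature; inhibition read as reduced luminescence.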
# IL1B secr inh: qHTS for Inhibitors of Inflammasome Signaling: IL-1-beta AlphaLISA Primary Screen; THP-1 LPS/ATP IL-1B secretion, AlphaLISA, 16 h; active compounds read low; activity change, % at 57.5 µM; 360,000 tested, 4.7% active; in the data active = activity change below about -50%; inconclusive = mostly about -30% to -49%
#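 THP-1 cells pretreated 1 hr with compounds (up to 57.5 uM final), then stimulated with LPS (250 ng/mL final) plus ATP (1.25 mM final); secreted IL-1B measured by AlphaLISA after 16 hr, decreased signal indicating inhibition.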
# ELG1 DNA repair: qHTS screen for small molecules that inhibit ELG1-dependent DNA repair in human embryonic kidney (HEK293T) cells expressing luciferase-tagged ELG1; HEK293T ELG1-luciferase reporter, luminescence, 16 h; DNA damage induced by 5-fluorouridine; Potency, µM (series often up to 46.1 µM), for inactives: top-dose activity change, negative = inhibition, actives largely listed as inhibitors; 330,000 tested, 2.3% active; AID 504467, 2011; also: potency is read from the fitted curve at half-maximal effect; nearly all actives have a fitted effect of over 55% in size
#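 Step one: seed 2,000 cells per well. Step two: pin-transfer compound or DMSO alongside 5-fluorouridine. Step three: incubate 16 hr, 37 °C, 5% CO2. Step four: add ONE-Glo, wait 30 min, read luminescence.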
# VP16 counter: VP16 counterscreen qHTS for inhibitors of ROR gamma transcriptional activity; Drosophila S2 Gal4-VP16 UAS-luciferase, luminescence, 20 h; Potency, µM (highest dose often 53.6 µM), for inactives: top-dose activity, negative = inhibition, hits mostly inhibitors; 310,000 tested, 3.5% active;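 also: Gal4-VP16 expression switched on by copper sulfate through the metallothionein promoter; potency is read from the fitted curve at half-maximal effect; nearly all actives have a fitted effect of over 50% in size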
# TDP1 cell noCPT: qHTS for Inhibitors of human tyrosyl-DNA phosphodiesterase 1 (TDP1): qHTS in cells in absence of CPT. DT40 Tdp1-/- hTDP1 cells, no CPT, ATP luminescence, 48 h. Potency, µM (series often up to 46.2 µM), without a hit: top-dose activity change, negative = growth inhibition, usual class: inhibitors. 420,000 tested, 15% active. AID 686978, 2013; also: potency is read from the fitted curve at half-maximal effect; nearly all actives have a fitted effect of over 55% in size
#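 Readout: luminescence from CellTiter-Glo after 30 min in the dark at RT. Cells: DT40 Tdp1-/- with stable hTDP1, 400/well. Exposure: compounds alone, ≥48 hr, 37 °C.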
# * marks the source's active call; other numbers are inactive results; i = inactive; ? = inconclusive; · = not tested or not shown; [ ] = dose if it differs, or a comment. Unless noted, calls follow the shape of the dose curve; as a rule, active = well fitted curve in the direction sought with a large enough effect; inconclusive = small, poorly fitted or top-dose-only effect, or another doubt; inactive = no such curve, though single readings can be large; an effect the other way counts as inactive or inconclusive. % is scaled to controls: 0 for no effect and ±100 for the full control effect.
SMILES,DT40 TDP1 CPT,RORg inh,IL1B secr inh,ELG1 DNA repair,VP16 counter,TDP1 cell noCPT
CC(/C=N/NC(=O)c1nn(C)c(C)c1Br)=C\c1ccccc1,-6%,0.16µM*,0,?,?,-18%
CCc1[nH]nc(C(=O)NC2CCCc3c2cnn3-c2cc(C)cc(C)c2)c1C (configuration not stated),0%,42%,-2,?,-10%,?
Cc1ccc(NC(=O)CNCc2ccc(Cl)cc2Cl)cc1S(=O)(=O)N(C)C,?,14%,23,-6%,3%,18µM*
Clc1ccc(NCc2cccnc2)cc1,-6%,21%,-7,7%,4%,2%
CCc1nc2cc(C(=O)N[C@H]3CCCCNC3=O)cc(NC(=O)c3ccccc3OC)c2n1C,-15%,·,·,·,·,-14%
COc1ccc(S(=O)(=O)n2nc(C)c(S(=O)(=O)N3CCC(C)CC3)c2C)cc1OC,-3%,·,·,·,·,-3%
CC(=O)OCCSc1c(-c2ccccc2)c2cc(Cl)ccc2[nH]c1=O,-27%,-27%,-27,-12%,?,?
CCOC(=O)Nc1ccc2c(c1)C(=NO)c1ccccc1-2,18µM*,·,-75*,·,·,21µM*
O=C(Nc1ccc(O)c2c(=O)cc(-c3cccc(Cl)c3)oc12)c1ccccc1Cl,?,-9%,-8,-20%,0%,21µM*
COc1cc(-c2noc(CCCC(=O)NCc3ccccc3)n2)cc(OC)c1OC,-29%,24%,12,18µM*,3%,?
CCN(CC)C[C@@H]1CCCCN1CC(=O)N1c2ccccc2C(=O)Nc2cccnc21,2%,2%,·,·,3%,-1%
CCOC(=O)C(CC)Sc1nc2c(c(=O)[nH]c(=O)n2C)n1C/C=C(/C)Cl (configuration not stated),7.3µM*,28%,0,3%,-7%,13µM*
O=C(CN(C(=O)c1csnn1)c1ccc(F)c(Cl)c1)NCc1ccc2c(c1)OCO2,-23%,22%,-18,-8%,-1%,-30%
Cc1cc(C)c(C(CC(=O)c2cccs2)C(C#N)C#N)c(C)c1 (configuration not stated),?,?,-105*,?,?,26µM*
CC1CCN(c2ccc3c(c2)S(=O)(=O)c2cccc(C(=O)NC[C@@H]4CCCO4)c2C3=O)CC1,13µM*,·,35,-22%,·,?
C=CCn1c(/N=C/c2ccc(N(C)C)cc2)nc2ccccc21,-19%,-27%,0,10%,2%,-6%
CC(C)(C)c1cc(/C=N/NC(=O)C[n+]2ccccc2)cc(C(C)(C)C)c1O,?,6%,-10,0%,11%,-1%
Cc1cc(C)c(OCCCCCn2ccnc2)c(C)c1,?,11µM*,28,-7%,14µM*,15µM*
COc1ccc2[nH]c(C(=O)N/N=C/c3ccc(OC)c(O)c3)cc2c1,1.2µM*,35%,-27,?,0%,1.3µM*
COc1ccc(NC(=O)CSc2nnc(CC(=O)Nc3ccc(F)cc3)n2C)cc1,6%,15%,43,0%,-15%,2%
COc1ccc(C(=O)C2CCCN(Cc3cc(C)c(O)c(C)c3)C2)c(OC)c1 (configuration not stated),?,20%,?,?,4%,21µM*
COc1ccccc1C(=O)Nc1sc(C(=O)N2CCCC2)c(C)c1C#N,4%,4µM*,-5,?,7.9µM*,2%
CCN(C(=O)COC(=O)c1c(C)c(-c2ccccc2)nc2ccccc12)C1CCS(=O)(=O)C1 (configuration not stated),?,-2%,5,?,-9%,?
Cc1ccc(Nc2cc(-c3ccccc3)nc3ncnn23)cc1,?,11µM*,-56*,0%,?,?
Cc1cc(C)cc(-n2c(SCC(=O)N3CCOCC3)nc3c([nH]c4ccccc43)c2=O)c1,-25%,·,·,·,·,-4%
SMILES,DT40 TDP1 CPT,RORg inh,IL1B secr inh,ELG1 DNA repair,VP16 counter,TDP1 cell noCPT
COc1ccc(C2C3C=CCC(c4cccc(-c5ccc(N(C)C)cc5)c4)C3C(=O)N2Cc2ccccc2)cc1Cl (configuration not stated),·,27%,·,·,4%,·
N#C/C(=C\c1ccccc1OCc1ccc(C(=O)O)cc1)C(=O)Nc1ccc(O)cc1,2%,-21%,?,10%,18%,-15%
CCOc1ccc(NC(=O)CN(C)C(=O)c2ccccc2OCc2cccc(C)c2)cc1OCC,?,·,-28,10µM*,·,?
Nc1cc(S(=O)(=O)Nc2ccccc2Cl)ccc1N1CCCCC1,15µM*,·,-21,8%,·,9.2µM*
O=C(CN1C(=O)NC2(CCCCC2)C1=O)N1CCN(S(=O)(=O)c2cccc(F)c2)CC1,-3%,-6%,i,15%,-3%,6%
COc1ccc(NC(=O)c2ccc(=O)[nH]c2)cc1S(=O)(=O)N1CCOCC1,-1%,·,9,16%,·,9%
O=C(C1CCCCN1S(=O)(=O)c1ccccc1)N1CCCCC1 (configuration not stated),?,-7%,21,4%,-3%,16µM*
Cc1ccccc1NS(=O)(=O)c1cc(C(=O)NCCC2=CCCCC2)ccc1C,?,16%,-14,?,-8%,?
COc1ccc(CN2CCN(Cc3ccc(C)cc3)C(CCO)C2)cc1OC (configuration not stated),?,-5%,23,-13%,-10%,-10%
COC(=O)CSC1=NS(=O)(=O)c2ccccc21,1.5µM*,-24%[0.365 µM],?,11%,·,2.3µM*
O=S1(=O)CC(N2CCN(CC3CC3)CC2)CN1C1CCCCC1 (configuration not stated),-21%,·,35,·,·,-17%
O=C(NCCCN1CCCC1)[C@H](CSCc1ccccc1)N1Cc2ccccc2C1=O,?,4%,-30,14%,2%,29µM*
Cc1ccc(S(=O)(=O)Nc2cnc3ccccc3c2)cc1,?,4%,30,-11%,?,?
COC(=O)C(Cc1ccc(OC(=O)c2ccc(C(F)(F)F)cc2)cc1)N1Cc2ccccc2C1=O (configuration not stated),16µM*,?,32,?,-29%,18µM*
Cc1ccc(C(=O)N/C(=C/C=C\c2ccccc2)C(=O)NCc2ccco2)cc1,?,?,0,?,0%,?
CCOc1cccc(C=Nc2cc(C)cc(C)c2O)c1O,15µM*,-16%,0,-24%,-8%,?

# Screening results deposited in PubChem BioAssay by National Center for Advancing Translational Sciences (NCATS).
